Drawing on PubChem BioAssay (NCATS), this text covers Potency, activity, negative = inhibition and outcome for 16 compounds.

Assay [1] addresses Cytochrome P450 3A4 (Homo sapiens) (UniProt P08684). In words: qHTS Assay for Inhibitors and Substrates of Cytochrome P450 3A4 (AID 884). Also: nearly all actives have a fitted effect of over 50% in size. Also: potency is read from the fitted curve at half-maximal effect. Put shortly: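 Luminescent readout of luciferin produced by CYP3A4 (20 nM) dealkylation of Luciferin-PPXE, 25 uM (its KM). NADPH-driven reaction ran 60 min at RT after 10 min compound preincubation; data scaled to 57 uM ketoconazole as 100% inhibition.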
For orientation: In qHTS, concentration-response curves come from the screen itself.

For assay [2], the target named is Ubiquitin carboxyl-terminal hydrolase 1 (Homo sapiens) (UniProt O94782). Put plainly: Inhibitors of USP1/UAF1: Pilot qHTS (AID 504865). Also: nearly all actives have a fitted effect of over 35% in size. Also: potency is read from the fitted curve at half-maximal effect. An outline of the steps:
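USP1/UAF1 complex (1nM) preincubated with compound 15 min at room temperature, then Ub-Rho substrate (150nM final) added. Fluorescence read kinetically at 480/540 nm, 6 reads every 60 seconds. Buffer: 50mM HEPES pH 7.8, 0.5mM EDTA, 0.1 mg/ml BSA, 1mM TCEP, 0.01% Tween-20.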

The target of assay [3] is DNA dC->dU-editing enzyme APOBEC-3G (Homo sapiens) (UniProt Q9HC16). In words: qHTS for inhibitors of Vif-A3G interactions: Validation (AID 588379). Also: 0% is about no effect. Put shortly: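 Yellow fluorescence (Ex 488, Em 500-530) of Vif-coexpressing HeLa A3G-eYFP cells, scanned by Acumen cytometer, reports blocked A3G degradation. Cells plated at 700/well overnight at 37 deg C before compound addition, then a further overnight compound incubation at 37 deg C.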

Assay [4] has as its target Luciferin 4-monooxygenase (Photinus pyralis) (UniProt P08659). Put plainly: Biochemical firefly luciferase enzyme assay for NPC (AID 624030).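 Also: purified P. pyralis luciferase at 10 nM with luciferin and ATP substrate; 0% = DMSO and -100% = full luciferase inhibition by PTC124 control; nearly all actives have a fitted effect of over 70% in size.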 Put shortly: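 Purified P. pyralis luciferase at 10 nM in 50 mM Tris Acetate (final), luminescence read within 5 minutes of enzyme addition to compounds. Activity normalised to PTC124 versus DMSO; concentration-response curves classed by r2, magnitude and activity.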

A short description of assay [5]: qHTS profiling for inhibitors of Plasmodium falciparum proliferation (AID 504749).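 Also: 0% = DMSO vehicle and full inhibition = artemisinin control; nearly all actives have a fitted effect of over 60% in size.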 The settings on record: P. falciparum in erythrocytes, SYBR Green DNA, 72 h, at 28.7 µM (top of the series). Put shortly: (§1)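 Each compound contacts P. falciparum-infected red blood cells for 72 h at 37 C; lysis buffer (Tris, EDTA, saponin, Triton X, SYBR Green I) is added and fluorescence measured next morning; values normalized to controls.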

A further assay concerns ATS189. Described as above. The settings on record: P. falciparum in erythrocytes, SYBR Green DNA, 72 h; series mostly up to 28.7 µM. An outline of the steps:
as §1

In another assay the test system is CP185. The assay is described as above. Particulars: P. falciparum in erythrocytes, SYBR Green DNA, 72 h; series mostly up to 28.7 µM. Put shortly: as §1
A further assay has as its system CP201. The description is as above. Particulars: P. falciparum in erythrocytes, SYBR Green DNA, 72 h; series mostly up to 28.7 µM. An outline of the steps: as §1
A further assay deals with CP238. The assay is described as above. Particulars: P. falciparum in erythrocytes, SYBR Green DNA, 72 h; series mostly up to 28.7 µM. Put shortly: as §1
For another assay, the system named is CP252. Described as above. Particulars: P. falciparum in erythrocytes, SYBR Green DNA, 72 h; series mostly up to 28.7 µM. Put shortly: as §1
The test system of the next assay is CP265. The description is as above. The settings on record: P. falciparum in erythrocytes, SYBR Green DNA, 72 h; series mostly up to 28.7 µM. An outline of the steps:
as §1

The test system of the next assay is CP286. Described as above. Particulars: P. falciparum in erythrocytes, SYBR Green DNA, 72 h; series mostly up to 28.7 µM. An outline of the steps:
as §1

For a further assay, the system named is CP305. The assay is described as above. The settings on record: P. falciparum in erythrocytes, SYBR Green DNA, 72 h; series mostly up to 28.7 µM. An outline of the steps: as §1
The subject of another assay is CP325. Described as above. The settings on record: P. falciparum in erythrocytes, SYBR Green DNA, 72 h; series mostly up to 28.7 µM. An outline of the steps: as §1
The next assay has as its system FAB9. The assay is described as above. The settings on record: P. falciparum in erythrocytes, SYBR Green DNA, 72 h; series mostly up to 28.7 µM. An outline of the steps: as §1
The test system of another assay is PC15. The assay is described as above. The settings on record: P. falciparum in erythrocytes, SYBR Green DNA, 72 h; series mostly up to 28.7 µM. Put shortly:
as §1

The subject of another assay is PC49. Described as above. The settings on record: P. falciparum in erythrocytes, SYBR Green DNA, 72 h; series mostly up to 28.7 µM. An outline of the steps:
as §1

The nature of assay [6]: Confirmation and Secondary Assay for Modulators of Hemoglobin Beta Chain Splicing at IVS2 654 locus (AID 910).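 Also: HeLa cells stably carrying EGFP split by mutant beta-globin IVS2-654 intron; % of control where 0% means no effect.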 An outline of the steps:
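HeLa cells stably expressing EGFP interrupted by β-globin IVS2-654 intron, seeded overnight in Opti-MEM/2% FCS, then treated 2 days at 37 °C. Restored splicing read as total peak GFP intensity per well by laser scanning cytometry (488 nm excitation, 500–520 nm emission); 500 nM antisense PNA as control.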

The target of assay [7] is Cytochrome P450 3A4 (Homo sapiens) (UniProt P08684). Put plainly: qHTS Assay for Activators of Cytochrome P450 3A4 (AID 885). Also: nearly all actives have a fitted effect of over 65% in size. Put shortly: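 CYP3A4 activity: Luciferin-PPXE O-dealkylation, 25uM substrate, 200mM KPO4, RT throughout. Read-out is luciferase luminescence; higher values reflect activation.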

Values without a mark were called inactive. Records with an inconclusive call do not appear. Activity calls are given as the source filed them. Calls follow the shape of the dose curve; as a rule, active = well fitted curve in the direction sought with a large enough effect; inconclusive = small, poorly fitted or top-dose-only effect, or another doubt; inactive = no such curve, though single readings can be large; an effect the other way counts as inactive or inconclusive.

Cytochrome P450 3A4 (Homo sapiens), sequence (P08684 whole entry, looked up): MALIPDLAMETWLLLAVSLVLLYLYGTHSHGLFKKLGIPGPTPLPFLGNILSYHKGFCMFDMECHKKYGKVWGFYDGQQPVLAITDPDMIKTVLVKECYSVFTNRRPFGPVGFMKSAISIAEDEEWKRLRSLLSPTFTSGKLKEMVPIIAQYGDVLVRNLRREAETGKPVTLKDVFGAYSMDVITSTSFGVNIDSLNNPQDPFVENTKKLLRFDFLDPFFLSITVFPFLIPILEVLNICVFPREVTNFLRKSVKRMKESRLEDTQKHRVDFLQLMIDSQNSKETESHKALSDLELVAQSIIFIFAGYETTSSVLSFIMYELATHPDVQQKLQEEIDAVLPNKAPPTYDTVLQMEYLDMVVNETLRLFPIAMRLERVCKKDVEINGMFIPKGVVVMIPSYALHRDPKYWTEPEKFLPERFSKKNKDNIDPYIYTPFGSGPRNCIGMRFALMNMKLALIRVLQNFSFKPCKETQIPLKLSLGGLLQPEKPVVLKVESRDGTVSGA
Ubiquitin carboxyl-terminal hydrolase 1 (Homo sapiens), sequence (O94782 whole entry, looked up): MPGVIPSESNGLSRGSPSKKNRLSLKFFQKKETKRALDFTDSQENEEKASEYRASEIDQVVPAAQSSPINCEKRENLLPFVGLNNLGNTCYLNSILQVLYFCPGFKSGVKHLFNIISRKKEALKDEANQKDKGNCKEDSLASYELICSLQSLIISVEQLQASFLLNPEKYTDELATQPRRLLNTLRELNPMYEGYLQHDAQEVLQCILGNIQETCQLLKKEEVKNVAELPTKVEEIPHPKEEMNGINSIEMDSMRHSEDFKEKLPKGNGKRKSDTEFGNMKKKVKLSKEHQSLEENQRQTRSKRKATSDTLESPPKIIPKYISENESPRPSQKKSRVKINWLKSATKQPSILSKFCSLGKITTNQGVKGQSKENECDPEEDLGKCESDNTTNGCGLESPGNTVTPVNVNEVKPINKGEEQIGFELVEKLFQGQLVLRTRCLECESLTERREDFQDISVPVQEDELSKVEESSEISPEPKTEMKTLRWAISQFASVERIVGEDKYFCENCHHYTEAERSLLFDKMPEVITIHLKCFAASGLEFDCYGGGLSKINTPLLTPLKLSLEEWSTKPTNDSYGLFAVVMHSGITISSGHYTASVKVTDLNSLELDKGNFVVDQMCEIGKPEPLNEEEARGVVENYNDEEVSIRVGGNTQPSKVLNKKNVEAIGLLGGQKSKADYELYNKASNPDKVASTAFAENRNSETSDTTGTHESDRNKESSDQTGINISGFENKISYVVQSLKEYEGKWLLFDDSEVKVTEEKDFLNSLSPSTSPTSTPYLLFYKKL
DNA dC->dU-editing enzyme APOBEC-3G (Homo sapiens), sequence (Q9HC16 whole entry, looked up): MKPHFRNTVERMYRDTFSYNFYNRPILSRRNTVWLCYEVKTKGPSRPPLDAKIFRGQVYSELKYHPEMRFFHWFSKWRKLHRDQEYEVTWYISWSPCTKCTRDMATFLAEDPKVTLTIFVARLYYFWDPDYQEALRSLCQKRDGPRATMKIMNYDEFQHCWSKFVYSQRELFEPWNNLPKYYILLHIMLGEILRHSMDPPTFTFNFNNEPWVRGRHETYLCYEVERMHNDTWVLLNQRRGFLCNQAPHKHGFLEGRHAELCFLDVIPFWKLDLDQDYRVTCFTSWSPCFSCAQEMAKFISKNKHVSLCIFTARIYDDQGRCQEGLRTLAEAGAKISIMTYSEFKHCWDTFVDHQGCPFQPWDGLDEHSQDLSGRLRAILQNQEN
Luciferin 4-monooxygenase (Photinus pyralis), sequence (P08659 whole entry, looked up): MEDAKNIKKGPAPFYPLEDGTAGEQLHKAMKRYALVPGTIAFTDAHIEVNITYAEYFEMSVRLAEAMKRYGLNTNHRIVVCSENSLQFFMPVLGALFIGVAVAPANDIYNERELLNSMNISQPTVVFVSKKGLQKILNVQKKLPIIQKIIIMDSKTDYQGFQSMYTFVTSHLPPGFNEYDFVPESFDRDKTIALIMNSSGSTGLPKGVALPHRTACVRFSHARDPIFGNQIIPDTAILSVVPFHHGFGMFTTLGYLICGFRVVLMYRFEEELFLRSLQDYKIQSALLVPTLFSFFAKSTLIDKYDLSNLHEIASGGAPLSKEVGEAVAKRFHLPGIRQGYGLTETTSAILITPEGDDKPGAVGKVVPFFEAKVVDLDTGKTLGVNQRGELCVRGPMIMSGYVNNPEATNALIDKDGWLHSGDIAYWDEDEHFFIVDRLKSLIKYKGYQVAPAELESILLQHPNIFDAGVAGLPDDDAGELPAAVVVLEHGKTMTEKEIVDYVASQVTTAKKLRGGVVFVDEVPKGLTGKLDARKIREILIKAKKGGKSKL

With `CCOc1ccc(/C=C/C(=O)c2cccs2)cc1`, the Potency result in assay [1], in assay [2] and in [3] was “inactive” each time.

`CCC1NC(=O)C(NC(=O)c2ncccc2O)C(C)OC(=O)C(c2ccccc2)NC(=O)C2CC(=O)CCN2C(=O)C(Cc2ccccc2)N(C)C(=O)C2CCCN2C1=O` (stereo not drawn): the Potency entry (in [2]; in assay [4]; in the assay on ATS189; in the assay on CP185; in the assay on CP201; in the assay on CP238) was “inactive” each time. For the same compound, the Potency entry in the assay with CP252, in the assay with CP265, with CP286, with CP305, in the assay on CP325 and in the assay on FAB9 was “inactive” each time. For the same compound, the Potency result in the assay on PC15 and in the assay on PC49 was “inactive” in each case. Besides, the activity, negative = inhibition in assay [5] (parasite line A) was -20.9%; in [5] (parasite line B) it was -28.7%.

Take `OC[C@H]1O[C@@H](OC[C@H]2O[C@@H](O)[C@H](O)[C@@H](O)[C@@H]2O)[C@H](O)[C@@H](O)[C@@H]1O`: the Potency entry in assay [1], in assay [2] and in assay [3] was “inactive” throughout.

Consider `OC[C@H]1O[C@@H](n2cnc3c(NCc4ccccc4)ncnc32)[C@H](O)[C@@H]1O`, for which the Potency entry in assay [1] and in [2] was “inactive” throughout.

Take `CC(=O)OC(C)(C)C1Cc2cc3ccc(=O)oc3cc2O1` (stereo not drawn): the Potency result in assay [1] and in assay [2] was “inactive” each time. The outcome in [6] was inactive.

Turning to `COc1ccc(-c2oc3ccccc3c(=O)c2O)cc1`, the Potency entry in assay [7], in assay [2] and in assay [3] was “inactive” throughout.

On to `COc1cc2c(C(=O)c3ccccc3)c3c4c(cc(OC)c(OC)c4c2cc1OC)CCN3C`, for which the figures for the Potency in [1] and in [2] were 1.26 µM (active) and 25.1 µM (active), respectively. For the same compound, the Potency result in assay [7] and in [3] was “inactive” throughout.

In the case of `CCC(=O)O[C@H]1C(O[C@@H]2C(C)[C@H](O[C@H]3C[C@@](C)(OC)C(O)C(C)O3)C(C)C(=O)OC(CC)[C@@](C)(O)C(O)[C@H](C)C(=O)C(C)C[C@]2(C)O)OC(C)CC1N(C)C` (stereo partly drawn), the results for the Potency in [1] and in [2] were 0.631 µM (active) and 20 µM (active), respectively. Besides, in assay [7], the Potency result is “inactive”. Besides, in assay [6], the call was inactive.

For the compound `COc1c2ccoc2c(OC)c2oc(=O)ccc12`, the Potency in assay [1] is 2 µM (active). The Potency entry in [7] and in assay [2] was “inactive” throughout.

In the case of `Cc1onc(-c2c(Cl)cccc2Cl)c1C(=O)NC1C(=O)N2C1SC(C)(C)C2C(=O)O` (stereo not drawn), the Potency entry in [1] and in assay [2] was “inactive” in each case. Moreover, the compound was classed as inactive in assay [6].

`Nc1ncnc2c1nc(Br)n2C1OC(CO)C(O)C1O` (stereo not drawn): the Potency entry in assay [1] and in assay [2] was “inactive” throughout.

With `CC(=O)OC1CC[C@@]2(C)C3CC[C@@]4(C)C(CC5O[C@@]6(CCC(C)CO6)C(C)C54)C3CC[C@@H]2C1` (stereo partly drawn), the Potency entry in assay [1] and in assay [2] was “inactive” each time. Besides, the compound was called inactive in assay [6].

Turning to `COc1cccc2oc(-c3ccccc3)cc(=O)c12`, the Potency result in assay [7], in assay [2] and in assay [3] was “inactive” in each case.

Regarding `CC1CC2C3CCC4=CC(=O)C=C[C@@]4(C)[C@]3(F)C(O)C[C@]2(C)[C@]1(O)C(=O)COP(=O)(O)O` (stereo partly drawn), the Potency entry in assay [7], in assay [2] and in [4] was “inactive” each time. Also, the compound was classed as inactive in assay [6].

For `O=C1CC(c2ccccc2O)Oc2ccc(O)cc21` (stereo not drawn), the Potency result in assay [7], in assay [2] and in assay [3] was “inactive” in each case.

Turning to `NC(Cc1cnc[nH]1)C(=O)Nc1ccc2ccccc2c1` (stereo not drawn), the Potency in assay [1] is 2.51 µM (active). For the same compound, the Potency result in assay [7] and in assay [2] was “inactive” each time. The result in assay [6] was inactive.
